Data from ChEMBL document CHEMBL4513216, “Probing the Open Global Health Chemical Diversity Library for Multistage-Active Starting Points for Next-Generation Antimalarials” (ACS Infect Dis, 2020).
About 8,600 (12%) of roughly 69,000 compounds showed an effect of 50% or more. The sample holds strong results, similar compounds and a random draw of the others, so the mix is not that of the screen.

Test system: Plasmodium berghei
Experiment: Screen against P. berghei liver stage (PbLuc), transformed with Luciferase, at 10uM
Format: functional, HepG2
Conditions: tested at 10 uM

SMILES | INHIBITION
COC(=O)c1cccc(CNC(=O)CC(F)(F)F)c1 | 51.4%
CCn1cc(NC(=O)C2CCN(Cc3ccccc3)CC2)cn1 | 21.6%
CC(C#N)(NC(=O)c1ccc(C#N)cc1)C1CC1 (stereo unspecified) | 2.45%
O=C(CCn1cccn1)NCC(c1cccs1)N1CCOCC1 (stereo unspecified) | 56.1%
CC(c1ccccc1)N1CCC(NC(=O)CCc2ccsc2)CC1 (stereo unspecified) | 4.22%
CCc1nnc2n1CCN(C=C1NN=C(c3occc3C)O1)C2 | 11.2%
Cc1cncc(C(=O)N2CC[C@@H]3[C@H]2CCC(=O)N3CCN(C)C)c1 | 29%
COCCNc1c(-c2ccc(C)cc2)c(=O)c1=O | 25.3%
O=C(c1ccsc1)N1CCC(c2nnc(C3CC3)o2)CC1 | 14.3%
Cc1ccc(CN2C[C@@H]3COC[C@H](NS(C)(=O)=O)[C@@H]3C2)s1 | -1.36%
O=S(=O)(c1ccccc1)N1CCN(CCn2ccnc2)CC1 | -26.6%
CC(C)N(C)Cc1cnc2n1CCN(Cc1ccc(F)cc1)C2 | 17.4%
O=C(NCCC1CCCCO1)c1coc(COc2ccc(F)cc2)n1 (stereo unspecified) | 77.8%
COc1ccc(OC)c(C2CCN(C3CCN(C(C)=O)CC3)C2)c1 (stereo unspecified) | 27.7%
O=C(NCCc1ccc(Cl)s1)NCc1nnc2n1CCC2 | 53.8%
Cc1cc2nc(CN(C)c3ccc(Cl)cc3)cc(=O)n2o1 | 56%
CN(C(=O)c1ccnn1C)[C@@H]1CCC[C@@H](Oc2ccccc2)[C@@H]1O | 34%
CC(C)CC(O)C1CCN(Cc2ccc(N(C)C)nc2)CC1 (stereo unspecified) | 10.6%
COCC1c2nnn(C)c2CCN1C(=O)c1ccc(OC)c(F)c1 (stereo unspecified) | 44.8%
O=C(CC1CC1)N1CCc2ncc(CN3CCOCC3)n2CC1 | 42.7%
CC1(C)CC(N(Cc2cccnc2)Cc2cccnc2)CC(C)(C)N1 | 64.9%
O[C@H]1[C@H](NCCc2ccccn2)c2ccccc2C12CCNCC2 | 28.7%

SMILES | INHIBITION
COCCCn1ccnc1-c1cnc(OC)nc1 | 10.1%
COc1cccc(CN(C)C(C)C(=O)Nc2nc(C)c(C)s2)c1 (stereo unspecified) | 39.3%
Cc1ccc(N2CCCN(C(=O)C3CCCO3)CC2)nn1 (stereo unspecified) | -72.5%
CC(O)CN1CCN(C(=O)c2cccn2Cc2ccccc2)CC1 (stereo unspecified) | -0.113%
Cc1ncsc1CCC(=O)N1CCn2cccc2C1c1cccnc1 (stereo unspecified) | 59.1%
CN1CCN(Cc2cnc3n2CCN(Cc2cccnc2)CC3)CC1 | -1.36%
CC(C)(O)CN1CC(C)(C)CN(C(=O)CCc2ccccc2)CC1=O | 44.9%
CCS(=O)(=O)N1CC[C@H]2O[C@H](c3nc(C)no3)CC[C@H]21 | 18.2%
Cc1ccc(-c2cn[nH]c2C2CCCN(c3ncccn3)C2)cc1 (stereo unspecified) | 27.6%
CNc1[nH]nc(N)c1NC(=O)c1ccccc1 | 17.6%
CCc1ccccc1CN1CC[C@@]2(O)CCN(S(=O)(=O)N(C)C)C[C@H]2C1 | 44.6%
CCOC(=O)CN1CCC(C(=O)c2cc(F)ccc2F)CC1 | 32.6%
Cc1cc(-c2cc3nc(C)c(C)c(NCC4COCCO4)n3n2)no1 (stereo unspecified) | 8.57%
CCCC(C)NCc1cccnc1N1CCN(c2ccccn2)CC1 (stereo unspecified) | 50.7%
COCCNC(=O)[C@H]1C[C@@H]2CCN(Cc3ccncc3)C[C@H]2O1 | -1.36%
COc1ccc(NC(=O)CN2CCS(=O)(=O)CC2)cn1 | -2.55%
O=C(Cc1cccs1)N1CCc2nnc(COc3cncnc3)n2CC1 | 47.5%
O=c1ccn([C@H]2CCN(Cc3ncc[nH]3)CC[C@@H]2O)c(=O)[nH]1 | 24.4%
Cc1cc(C)c2c(NC(C)c3nncn3C3CCCC3)ncnc2n1 (stereo unspecified) | 35.1%
CCS(=O)(=O)NC1CCCN(c2ccc(F)cc2C)C1=O (stereo unspecified) | 5.29%
COCCN1C[C@@H](C)[C@@]2(COCCN(C(=O)c3ccncc3)C2)C1 | -8.85%
O=C(Cc1ccccc1Cl)NCCN1CCC(c2cccs2)CC1 | 56.6%

SMILES | INHIBITION
O=c1ccc2c(n1Cc1ccncc1)CCN(Cc1ccoc1)CC2 | -37.9%
CSc1ccccc1C(=O)NCc1cc2n(n1)CCCN(CC(C)C)C2 | 38.2%
CN(C)C(=O)C1CN(Cc2cccs2)CCN(S(C)(=O)=O)C1 (stereo unspecified) | 32.8%
Cc1nc(COC[C@@H]2CC[C@H]3NCC[C@H]3O2)cs1 | 55.6%
CCN(Cc1noc(CC(C)C)n1)Cc1ccccc1C(=O)O | 58.2%
COCCN1CCC(NCc2cccc(C)c2)C1 (stereo unspecified) | 15.6%
CCOc1ccc(S(=O)(=O)C(C)C(=O)Nc2cc(C)no2)cc1 (stereo unspecified) | -11.9%
c1nc2c(c(NC3COC4(CCCC4)C3)n1)CCNCC2 (stereo unspecified) | 37.7%
COC(=O)c1cccc(C(=O)N2CCCCC2CCn2ccnc2C)c1 (stereo unspecified) | 17.3%
COc1ccc(F)cc1C(=O)N(C)Cc1cc(C)on1 | 35.7%
O=c1[nH]c2cn(-c3cccc(Cl)c3)c(=O)n2n1Cc1cccc(F)c1 | 34%
COc1c(CNC2CCC(O)CC2)c(C(C)C)nn1C (stereo unspecified) | -18.8%
Cc1c(CN2Cc3nccn3CC2c2ccccc2)cnn1C (stereo unspecified) | 14.435%
CN(Cc1nccn1CC(F)(F)F)C(=O)c1cccc(C#N)c1 | 41.1%
CCN1CCCCC1C(=O)N1CCC(OC2CCCC2)CC1 (stereo unspecified) | 10.2%
COc1cccc(CCC2CCCN(C(=O)C3=NN(C)C(=O)CC3)C2)c1 (stereo unspecified) | 3.47%
Cc1ccoc1C(=O)NC1CCN(Cc2cccc3ccccc23)CC1 | 56.4%
Cc1ccc(CN2C[C@H](NC(=O)c3nccn3C)[C@H]3OCCC[C@H]32)o1 | 75.6%
CCN(CC)C1CCN(C(=O)NCc2c(C)noc2C)CC1 | 50.1%
COc1cccc(CNC(=O)N2CCN(Cc3cc(C)on3)CC2)c1 | -1.62%
CCn1cc(-c2cc(C(F)F)n3nc(CCC(=O)O)nc3n2)cn1 | 33.7%
Cc1cnn(CCNCc2nc(CNC(=O)c3ccccc3)no2)c1 | 7.08%

SMILES | INHIBITION
NC(=O)N1CCCN(C2CCc3ccc(F)cc32)CC1 (stereo unspecified) | 84.2%
COCC1COCCC12CCN(C(=O)COc1ccccc1C)CC2 (stereo unspecified) | 0.542%
O=C(CN1CCc2sccc2C1)Nc1nccs1 | -41.6%
Cc1nc(C)c(C(=O)N2Cc3ccccc3OCC2CN(C)C)o1 (stereo unspecified) | 11.8%
O=C(COCc1ccccc1)N1CCCC1c1noc(C2CC2)n1 (stereo unspecified) | 7.27%
CCOc1ncnc2c1CCN(C(=O)CN(C)C)CC2 | 42.3%
CC(=O)Nn1c(C)cc(CN2CCC(c3ccncc3)CC2)c1C | 28%
CC(C)n1cnc2c1C(C(=O)N(C)C)N(Cc1ccccc1)CC2 (stereo unspecified) | 4.61%
CCOCCC(=O)N1CCCC(CO)(CC2CC2)C1 (stereo unspecified) | 33%
CCC(Nc1cccc(OC)c1)C(=O)NCc1nc(C)cc(=O)[nH]1 (stereo unspecified) | 36.4%
Cn1nc(-c2cccc(Cl)c2)c(Br)c1C(=O)O | 46.1%
COC1CCN(c2ccc(NC(=O)Cn3cccn3)cc2)CC1 | 8.31%
Cc1cccc(CC(=O)N2CCOCC2c2c(C)n[nH]c2C)c1 (stereo unspecified) | 53.8%
O=C1COC2(CCN(Cc3ccncc3)CC2)CN1 | -55%
CC(C)(CN)NS(=O)(=O)c1cccc(F)c1F | 19%
CNC(=O)c1cnn2c(C3CCCN3C)ccnc12 (stereo unspecified) | -6.73%
Cc1csc(N2CCN(C(=O)C(C(C)C)n3cncn3)CC2)n1 (stereo unspecified) | 17.4%
CC(C)c1nc(CN2CCN(CC(O)c3ccccc3)CC2)no1 (stereo unspecified) | 21.5%
CC[C@H](Nc1nc(C(C)C)nc2c1cnn2C)c1ccccc1 | 53.6%
CN1CCN(Cc2c(-c3ccco3)[nH]c3ncccc23)CC1 | -0.371%
COc1ccc(CNC(=O)NC2CCN(C)CC2)c(C(F)(F)F)c1 | 33.8%
O=C1CCCN1c1cccc(N2CCC(NCCc3cscn3)CC2)c1 | 14.3%

SMILES | INHIBITION
CN(C)Cc1cc(=O)n2c(n1)CN(C(=O)c1ccc[nH]1)CCC2 | 32.1%
CC(CN1CCOCC1)NC(=O)N(C)Cc1ccc(Cl)s1 (stereo unspecified) | -12.6%
CN1CCCCCC1C(=O)N1CCN(c2ccccc2C#N)CC1 (stereo unspecified) | 62.4%
CN1CC=C(c2noc(CCC(=O)N3CCc4ccccc43)n2)CC1 | 32.5%
COCCC(=O)N1CCCC1c1csc(Nc2ncccn2)n1 (stereo unspecified) | 36.7%
O=C1COC2(CCN(CC3CC3)CC2)CN1c1cncnc1 | -33.3%
Cn1nc(COCC2CC2)c2c1CCN(Cc1ccco1)C2 | -12.2%
CN(Cc1ccccn1)C(C(=O)O)c1ccc2c(c1)OCO2 (stereo unspecified) | 40.3%
CC1CCN(CC(O)CN2CCn3c(nnc3C3CC3)C2)CC1 (stereo unspecified) | 12.3%
CCc1nc(CN(C)C(=O)C2CC(=O)N(c3cccc(O)c3)C2)no1 (stereo unspecified) | 10.3%
C=C(C)CN1CCN(Cc2cnc(-c3ccc(OC)cc3)nc2)CC1 | 44.8%
Cc1ccccc1C(=O)NC(C)CN1CCOC1=O (stereo unspecified) | 39.3%
CC(=O)N(CCc1nc(-c2cc(C(N)=O)oc2C)cs1)C(C)C | 74%
CCCNC(=O)Cn1cc(OC)c(=O)cc1CSc1nc(C)cc(C)n1 | -3.83%
O=C(c1ccccn1)N1CCC2(CNS(=O)(=O)c3cnccc3O2)C1 (stereo unspecified) | 17.6%
c1ccc2nc(NCC3(N4CCOCC4)CCSC3)cnc2c1 (stereo unspecified) | 46.6%
CSC(C)CCN(Cc1ccccn1)Cc1sccc1C (stereo unspecified) | 62.9%
CC/N=c1\nc(NCC)nc2n1C(O)(Nc1cc(C)ccc1C)CS2 (stereo unspecified) | -21.3%
